Experimental data: the supplement of paper PMC11732987, “Enantioselective OTUD7B fragment discovery through chemoproteomics screening and high-throughput optimisation” (Communications Chemistry, 2025)

Tests used:
Experiment in all cases: log2 ratio of Biotin-Ahx-Ub-VS probe labelling (fragment/DMSO); higher = less target engagement (more negative = stronger competition), active = hit call of the paper (q ≤ 0.05, log2 ratio ≤ -1)
Conditions in all cases: compound concentration: 200 uM; treatment time: 3 h
USP19 = target: T1, USP19 (UniProt O94966)
T1 sequence (whole entry): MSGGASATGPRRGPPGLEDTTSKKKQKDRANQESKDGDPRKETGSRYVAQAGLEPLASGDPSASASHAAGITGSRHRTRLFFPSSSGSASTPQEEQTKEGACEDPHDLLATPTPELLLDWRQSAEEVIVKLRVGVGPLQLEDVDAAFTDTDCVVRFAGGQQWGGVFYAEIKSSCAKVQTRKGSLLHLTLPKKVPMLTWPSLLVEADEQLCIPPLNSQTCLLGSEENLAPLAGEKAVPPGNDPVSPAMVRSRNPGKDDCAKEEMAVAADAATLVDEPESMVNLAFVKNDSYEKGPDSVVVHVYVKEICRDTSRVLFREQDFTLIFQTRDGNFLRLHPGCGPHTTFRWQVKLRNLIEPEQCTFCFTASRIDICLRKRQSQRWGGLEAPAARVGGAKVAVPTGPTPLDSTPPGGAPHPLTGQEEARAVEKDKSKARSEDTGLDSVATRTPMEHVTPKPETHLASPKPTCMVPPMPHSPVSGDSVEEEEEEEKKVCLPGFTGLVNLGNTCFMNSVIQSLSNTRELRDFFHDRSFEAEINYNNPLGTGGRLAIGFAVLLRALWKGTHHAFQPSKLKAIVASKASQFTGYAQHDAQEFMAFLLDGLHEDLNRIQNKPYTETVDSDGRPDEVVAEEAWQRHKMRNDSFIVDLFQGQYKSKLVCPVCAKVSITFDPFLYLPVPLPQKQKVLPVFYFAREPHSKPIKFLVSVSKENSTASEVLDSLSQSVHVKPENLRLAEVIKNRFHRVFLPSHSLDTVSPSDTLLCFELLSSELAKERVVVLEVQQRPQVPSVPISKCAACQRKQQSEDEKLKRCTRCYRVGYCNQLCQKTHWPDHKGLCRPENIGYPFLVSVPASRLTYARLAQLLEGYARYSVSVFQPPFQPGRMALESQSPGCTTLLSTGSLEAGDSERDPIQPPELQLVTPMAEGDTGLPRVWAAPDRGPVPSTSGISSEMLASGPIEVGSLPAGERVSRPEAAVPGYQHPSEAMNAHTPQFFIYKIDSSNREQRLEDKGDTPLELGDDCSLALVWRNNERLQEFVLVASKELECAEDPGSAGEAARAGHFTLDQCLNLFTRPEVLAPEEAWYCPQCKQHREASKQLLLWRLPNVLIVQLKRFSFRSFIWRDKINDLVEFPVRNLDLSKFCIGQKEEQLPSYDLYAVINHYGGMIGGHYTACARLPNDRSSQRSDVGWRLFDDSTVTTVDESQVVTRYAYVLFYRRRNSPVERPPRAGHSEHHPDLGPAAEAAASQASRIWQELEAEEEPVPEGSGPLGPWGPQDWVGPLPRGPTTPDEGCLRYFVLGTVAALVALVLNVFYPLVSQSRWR
In short: (§1)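 The table lists average log2 ratios of fragment over vehicle, from an unpaired t-test on global-median-normalised Spectronaut label-free quantities. Proteins with ≥2 unique peptides were used. Samples were HEK293T lysate (495 µg) treated in triplicate with fragment at 200 µM or vehicle for 3 h, then with Biotin-Ahx-Ub-VS (0.5 µM final) for 1 h, with labelled DUBs NeutrAvidin-enriched and run by diaPASEF LC-MS/MS.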

USP22 = target: T2, USP22 (UniProt Q9UPT9)
T2 sequence (whole entry): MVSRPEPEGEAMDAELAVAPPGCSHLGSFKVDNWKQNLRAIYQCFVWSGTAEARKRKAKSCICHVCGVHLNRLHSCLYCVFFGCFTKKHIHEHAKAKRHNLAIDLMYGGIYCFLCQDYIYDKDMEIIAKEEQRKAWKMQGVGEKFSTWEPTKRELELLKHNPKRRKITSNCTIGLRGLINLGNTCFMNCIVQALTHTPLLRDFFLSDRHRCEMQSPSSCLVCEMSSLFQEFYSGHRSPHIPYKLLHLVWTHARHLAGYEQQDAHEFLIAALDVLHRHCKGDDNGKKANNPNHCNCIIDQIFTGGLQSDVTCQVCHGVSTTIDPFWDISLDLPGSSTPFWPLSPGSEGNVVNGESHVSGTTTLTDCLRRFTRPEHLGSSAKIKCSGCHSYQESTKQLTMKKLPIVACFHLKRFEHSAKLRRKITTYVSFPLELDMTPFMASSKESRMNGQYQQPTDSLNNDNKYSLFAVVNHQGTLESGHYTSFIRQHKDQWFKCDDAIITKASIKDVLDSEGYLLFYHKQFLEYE
In short: as §1

USP24 = USP24 (UniProt Q9UPU5)
In short: as §1

USP25 = target: T3, USP25 (UniProt Q9UHP3)
T3 sequence (whole entry): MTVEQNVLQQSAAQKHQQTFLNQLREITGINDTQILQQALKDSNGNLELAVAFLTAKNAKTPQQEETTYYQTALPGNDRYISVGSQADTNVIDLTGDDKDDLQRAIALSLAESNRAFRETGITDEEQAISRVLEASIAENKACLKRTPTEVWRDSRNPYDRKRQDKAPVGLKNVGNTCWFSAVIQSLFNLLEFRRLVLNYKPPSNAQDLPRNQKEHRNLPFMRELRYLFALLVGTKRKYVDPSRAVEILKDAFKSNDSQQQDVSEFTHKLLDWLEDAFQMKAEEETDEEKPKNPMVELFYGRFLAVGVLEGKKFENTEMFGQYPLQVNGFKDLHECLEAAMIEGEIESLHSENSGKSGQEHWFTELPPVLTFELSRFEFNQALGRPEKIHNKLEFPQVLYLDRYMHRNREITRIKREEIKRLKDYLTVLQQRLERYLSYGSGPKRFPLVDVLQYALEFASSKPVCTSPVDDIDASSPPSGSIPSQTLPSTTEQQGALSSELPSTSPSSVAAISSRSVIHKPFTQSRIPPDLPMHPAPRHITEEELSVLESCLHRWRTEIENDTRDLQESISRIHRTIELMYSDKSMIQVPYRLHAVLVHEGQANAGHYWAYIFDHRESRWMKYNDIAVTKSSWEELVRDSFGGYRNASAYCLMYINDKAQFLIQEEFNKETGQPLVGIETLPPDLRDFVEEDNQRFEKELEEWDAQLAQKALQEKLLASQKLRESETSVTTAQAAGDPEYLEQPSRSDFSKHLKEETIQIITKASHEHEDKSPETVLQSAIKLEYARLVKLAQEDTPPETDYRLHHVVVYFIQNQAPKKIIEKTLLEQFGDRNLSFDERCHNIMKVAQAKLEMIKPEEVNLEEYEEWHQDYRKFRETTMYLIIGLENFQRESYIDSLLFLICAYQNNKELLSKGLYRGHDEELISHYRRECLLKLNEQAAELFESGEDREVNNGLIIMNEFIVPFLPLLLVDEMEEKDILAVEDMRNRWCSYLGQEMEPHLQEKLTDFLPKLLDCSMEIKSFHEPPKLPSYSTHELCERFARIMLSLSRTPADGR
In short: as §1

USP28 = target: T4, USP28 (UniProt Q96RU2)
T4 sequence (whole entry): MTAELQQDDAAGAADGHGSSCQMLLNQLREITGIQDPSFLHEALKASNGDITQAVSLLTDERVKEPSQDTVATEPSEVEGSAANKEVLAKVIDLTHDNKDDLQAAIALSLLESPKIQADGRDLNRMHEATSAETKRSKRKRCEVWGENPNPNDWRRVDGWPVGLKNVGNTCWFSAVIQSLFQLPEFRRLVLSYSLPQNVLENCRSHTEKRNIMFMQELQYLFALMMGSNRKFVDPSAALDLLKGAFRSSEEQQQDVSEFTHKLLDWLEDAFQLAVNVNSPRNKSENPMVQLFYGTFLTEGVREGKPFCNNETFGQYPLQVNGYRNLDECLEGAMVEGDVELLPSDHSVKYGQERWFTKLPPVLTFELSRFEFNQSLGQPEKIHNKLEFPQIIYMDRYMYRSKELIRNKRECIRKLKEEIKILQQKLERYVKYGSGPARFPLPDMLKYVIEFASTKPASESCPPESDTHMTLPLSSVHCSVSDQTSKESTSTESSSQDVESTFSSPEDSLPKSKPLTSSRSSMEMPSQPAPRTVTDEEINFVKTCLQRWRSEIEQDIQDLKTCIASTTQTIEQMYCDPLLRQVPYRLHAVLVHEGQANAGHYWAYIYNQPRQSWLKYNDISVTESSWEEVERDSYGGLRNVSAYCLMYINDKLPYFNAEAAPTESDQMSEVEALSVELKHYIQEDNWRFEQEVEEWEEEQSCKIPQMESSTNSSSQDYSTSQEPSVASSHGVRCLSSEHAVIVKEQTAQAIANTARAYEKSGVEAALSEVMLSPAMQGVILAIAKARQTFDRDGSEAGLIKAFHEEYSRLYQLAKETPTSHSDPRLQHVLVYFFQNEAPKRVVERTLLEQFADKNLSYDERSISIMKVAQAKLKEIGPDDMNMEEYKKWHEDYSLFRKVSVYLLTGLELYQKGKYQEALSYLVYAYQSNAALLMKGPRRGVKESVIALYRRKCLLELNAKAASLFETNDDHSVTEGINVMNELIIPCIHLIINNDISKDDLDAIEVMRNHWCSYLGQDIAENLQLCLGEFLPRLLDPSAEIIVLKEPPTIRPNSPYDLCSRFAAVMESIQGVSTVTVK
In short: as §1

Measured: log2 ratio of Biotin-Ahx-Ub-VS probe labelling

Chain of USP24 (Q9UPU5 whole entry): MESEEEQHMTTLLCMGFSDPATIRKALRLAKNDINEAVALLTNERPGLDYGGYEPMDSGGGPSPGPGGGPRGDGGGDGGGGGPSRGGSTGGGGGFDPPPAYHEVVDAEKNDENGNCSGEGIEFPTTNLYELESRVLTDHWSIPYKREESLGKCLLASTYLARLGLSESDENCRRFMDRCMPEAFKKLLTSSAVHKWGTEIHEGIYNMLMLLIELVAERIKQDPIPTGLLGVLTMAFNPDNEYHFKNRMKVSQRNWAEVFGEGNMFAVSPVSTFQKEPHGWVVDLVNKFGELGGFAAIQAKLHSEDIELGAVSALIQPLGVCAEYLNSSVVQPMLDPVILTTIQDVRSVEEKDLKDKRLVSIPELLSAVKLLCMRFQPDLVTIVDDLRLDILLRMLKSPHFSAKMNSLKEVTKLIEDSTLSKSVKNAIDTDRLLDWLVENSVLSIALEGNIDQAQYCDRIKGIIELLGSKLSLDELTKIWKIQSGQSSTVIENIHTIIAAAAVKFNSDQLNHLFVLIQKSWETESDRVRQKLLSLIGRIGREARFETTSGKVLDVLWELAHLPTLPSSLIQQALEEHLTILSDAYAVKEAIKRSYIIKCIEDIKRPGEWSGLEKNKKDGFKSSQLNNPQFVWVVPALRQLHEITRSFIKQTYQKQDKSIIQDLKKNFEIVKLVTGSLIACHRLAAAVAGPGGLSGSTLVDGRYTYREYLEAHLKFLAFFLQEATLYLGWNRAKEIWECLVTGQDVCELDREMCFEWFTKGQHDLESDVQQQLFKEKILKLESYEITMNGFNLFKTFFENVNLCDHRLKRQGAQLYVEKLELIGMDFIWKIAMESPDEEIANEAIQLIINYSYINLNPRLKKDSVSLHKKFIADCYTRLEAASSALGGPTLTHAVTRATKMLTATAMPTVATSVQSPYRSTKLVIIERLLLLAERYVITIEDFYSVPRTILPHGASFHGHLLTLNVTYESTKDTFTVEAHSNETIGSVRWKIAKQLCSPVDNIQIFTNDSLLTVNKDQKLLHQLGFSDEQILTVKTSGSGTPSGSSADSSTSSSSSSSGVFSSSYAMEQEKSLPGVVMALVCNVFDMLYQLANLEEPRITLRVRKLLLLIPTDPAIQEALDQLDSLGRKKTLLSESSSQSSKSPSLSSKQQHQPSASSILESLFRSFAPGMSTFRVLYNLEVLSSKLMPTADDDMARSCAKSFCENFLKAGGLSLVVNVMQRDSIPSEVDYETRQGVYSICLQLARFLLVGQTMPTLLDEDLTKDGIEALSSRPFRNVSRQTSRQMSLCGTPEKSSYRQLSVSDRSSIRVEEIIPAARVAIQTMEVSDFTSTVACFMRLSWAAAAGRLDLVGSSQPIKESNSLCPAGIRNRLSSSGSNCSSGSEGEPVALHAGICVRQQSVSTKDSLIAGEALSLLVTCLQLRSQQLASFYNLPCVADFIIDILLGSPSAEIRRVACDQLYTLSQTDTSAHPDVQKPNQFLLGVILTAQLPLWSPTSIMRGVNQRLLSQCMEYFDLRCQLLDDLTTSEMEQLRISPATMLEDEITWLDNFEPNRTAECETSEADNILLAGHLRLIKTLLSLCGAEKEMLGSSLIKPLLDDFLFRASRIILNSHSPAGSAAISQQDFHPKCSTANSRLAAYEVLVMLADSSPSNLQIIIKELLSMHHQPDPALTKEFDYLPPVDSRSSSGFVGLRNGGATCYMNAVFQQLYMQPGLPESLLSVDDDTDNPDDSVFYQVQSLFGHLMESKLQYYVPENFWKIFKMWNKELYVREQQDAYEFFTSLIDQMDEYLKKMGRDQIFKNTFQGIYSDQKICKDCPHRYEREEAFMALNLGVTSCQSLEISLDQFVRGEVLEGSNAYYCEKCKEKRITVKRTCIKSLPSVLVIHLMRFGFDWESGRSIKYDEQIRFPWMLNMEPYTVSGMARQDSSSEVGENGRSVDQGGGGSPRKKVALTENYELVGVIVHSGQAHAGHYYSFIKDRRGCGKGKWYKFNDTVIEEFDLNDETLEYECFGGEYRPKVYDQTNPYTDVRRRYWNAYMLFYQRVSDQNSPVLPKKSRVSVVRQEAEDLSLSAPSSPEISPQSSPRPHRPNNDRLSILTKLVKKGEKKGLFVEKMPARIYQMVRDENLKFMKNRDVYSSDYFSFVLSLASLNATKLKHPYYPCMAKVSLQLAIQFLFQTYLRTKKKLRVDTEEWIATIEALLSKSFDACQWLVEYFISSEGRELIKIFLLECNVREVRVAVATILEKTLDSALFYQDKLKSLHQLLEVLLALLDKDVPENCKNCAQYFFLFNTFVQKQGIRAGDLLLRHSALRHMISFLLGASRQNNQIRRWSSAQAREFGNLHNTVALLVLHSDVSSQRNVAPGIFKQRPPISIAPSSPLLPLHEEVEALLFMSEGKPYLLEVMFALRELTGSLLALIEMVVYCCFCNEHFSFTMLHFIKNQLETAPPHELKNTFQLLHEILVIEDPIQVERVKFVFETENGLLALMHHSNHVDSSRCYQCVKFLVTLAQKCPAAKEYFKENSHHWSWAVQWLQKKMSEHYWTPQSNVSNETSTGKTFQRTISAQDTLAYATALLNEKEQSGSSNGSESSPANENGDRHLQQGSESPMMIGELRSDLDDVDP

O=C(CCl)N1CCC2(CCC(O)CC2)CC1
inactive: USP19 0.0572 | USP22 -0.145 | USP24 -0.133 | USP25 -0.0651 | USP28 -0.372
